From PubChem BioAssay (NCI)
This is part of a sample that, as a whole, favours compounds with a hit. Of some 83,000 tested, about 20% had one in any assay.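 Each cell line was grown in a 96-well plate and treated with one concentration of compound for 48 hours. Values below 10 were considered active.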 Values without a mark were called inactive. The source made the active and inactive calls.

Experiments:
Assay in all cases: NCI-60 one-dose screen, 48 h (100 = growth as untreated, 0 = no growth, -100 = all killed)
SK-MEL-2 melanoma = details: 10 µM unless noted
SN12C renal = details: 10 µM unless noted
UO-31 renal = details: 10 µM unless noted
ACHN renal = details: 10 µM unless noted
CAKI-1 renal = details: 10 µM unless noted
A498 renal = details: 10 µM unless noted
CCRF-CEM leukemia = details: 10 µM
MOLT-4 leukemia = details: 10 µM unless noted
TK-10 renal = details: 10 µM unless noted

Structure (SMILES)	growth (SK-MEL-2 melanoma)	growth (SN12C renal)	growth (UO-31 renal)	growth (ACHN renal)	growth (CAKI-1 renal)	growth (A498 renal)	growth (CCRF-CEM leukemia)	growth (MOLT-4 leukemia)	growth (TK-10 renal)
OCCN1CCN(CC/C=C2/c3ccccc3Sc3ccc(C(F)(F)F)cc32)CC1	79.8%	72.6%	40.1%	79%	74.9%	79.2%	–	–	–
CC(=O)C(CO)C(=O)Nc1ccccc1 (stereo unspecified)	90.4%	101%	106%	93.3%	94.8%	–	99.2%	102%	–
CC(=O)CC(=O)OC/C=C(/C)CCC=C(C)C	126%	94.5%	102%	102%	–	–	116%	94.7%	108%
CCCCN(CCCC)c1ccc(C(=O)O)cc1	83.5%	97.9%	82.9%	105%	103%	–	–	99%	86.3%
CC[N+](C)(C)N	108%	104%	–	110%	95.4%	121%	–	104%	100%
COC1=CC(c2ccc[nH]2)=N/C1=C\c1[nH]c(C)c(C(=O)CCCCC(=O)NC(C)(C)C)c1C	98%	55.3%	18%	71.8%	34.1%	–	68.5%	21.2%	-18.2% (active)
CCC(C)CC(N)O (stereo unspecified)	128%	109%	101%	106%	110%	109%	115%	106%	–
Cc1ccc(S(=O)(=O)NC(CCC(=O)Nc2ccccc2)C(=O)Nc2ccccc2)cc1 (stereo unspecified)	-39.6% (active)	3.91% (active)	-16.3% (active)	-50.7% (active)	12%	–	5.4% (active)	8.8% (active)	-12.9% (active)
Cc1ccc(C(=O)C(Br)C(Br)c2ccccc2)cc1 (stereo unspecified)	113%	86.4%	66.9%	44.3%	55.1%	–	–	46%	–
CCOC(=O)/C(C#N)=C(/CC)OCC	91.7%	109%	84.1%	94.6%	95.4%	122%	–	85%	91.9%
CCOc1ccc(Br)cc1/C=C(\C#N)c1ccc([N+](=O)[O-])cc1	88.6%	85.3%	81.5%	68%	77.7%	80.2%	–	82.7%	–
C[n+]1c2ccccc2c(Nc2ccc(NS(=O)(=O)CCCCN=C(N)N)cc2)c2ccc(N)cc21	86.2%	17.8%	50.2%	24.1%	43.2%	50.8%	–	-13% (active)	–
COC(=O)[C@H](Cc1cn(C)cn1)NC(=O)[C@H](Cc1c[nH]c2ccccc12)NC(=O)Nc1cc(C(F)(F)F)cc(C(F)(F)F)c1	-82.6% [100 µM] (active)	-83.7% [100 µM] (active)	22.5% [100 µM]	-38% [100 µM] (active)	–	-35.8% [100 µM] (active)	–	-45.8% [100 µM] (active)	-66.2% [100 µM] (active)
CC(=O)Oc1cc2ccccc2cc1C(C)C	85.7%	111%	88.7%	97.4%	106%	81%	–	109%	–
COc1ccc(/C=C/C(=O)/C=C/c2cc3ccccc3[nH]c2=O)cc1	95.9%	66.5%	94.4%	84.1%	98.2%	–	8.49% (active)	19.4%	118%
CNc1nc2ncn(C)c2c(=O)[nH]1	94.3%	92%	83.3%	71.5%	84.1%	96.4%	–	94.8%	84.1%
CCCCS(=O)(=O)c1cc(Nc2ccc(O)c3c2C(=O)c2ccccc2C3=O)ccc1C	92.5%	71.5%	54.8%	92.2%	–	126%	59.7%	–	116%
Cc1ccc(S(=O)(=O)N/N=C2\CC3CCC2C3)cc1 (stereo unspecified)	108%	99.9%	93.9%	94.7%	101%	97.7%	100%	109%	–
COC(=O)c1cc(Nc2ccc(O)c3c2C(=O)c2c([N+](=O)[O-])ccc(O)c2C3=O)cc(C(=O)OC)c1	10.6%	70.5%	67.1%	90.5%	–	93.8%	23%	25.5%	60.4%
CCCCCCN(CCCCCC)CCC(=O)Nc1ccc(S(=O)(=O)c2ccc(NC(=O)CCN(CCCCCC)CCCCCC)cc2)cc1	122%	81.4%	52.3%	88.3%	86.6%	–	51.3%	59.1%	109%
N#CCc1ncc(-c2ccc(C(F)(F)F)cc2)c(NC2CCCCCC2)n1	-22.1% [100 µM] (active)	30.4% [100 µM]	29.8% [100 µM]	18.4% [100 µM]	–	1.91% [100 µM] (active)	–	-4.66% [100 µM] (active)	61.2% [100 µM]
OCCN1CCCN(CCCN2c3ccccc3Sc3ccc(C(F)(F)F)cc32)CC1	81.5%	62.9%	41.8%	68%	85.7%	73.7%	–	23.4%	–
CC(O)CN(CC(C)O)N(CC(C)O)CC(C)O (stereo unspecified)	121%	107%	91.1%	99%	98.9%	104%	–	102%	–
CC(C)OCC1CO1 (stereo unspecified)	123%	109%	95.8%	98.7%	97.9%	–	–	110%	107%
CCCCCCCCCCCCCCCCCCOP(=O)(O)O	124%	94.1%	86.8%	100%	–	–	–	111%	107%
CCN(CC)CCCC(C)Nc1c(C)cnc2cc(Cl)c(C)cc12 (stereo unspecified)	117%	94.5%	–	94%	80.6%	–	62.2%	62.7%	90.5%
COc1cc(C(=O)Nc2ccc(N(C)C)cc2)cc(OC)c1OC	78.8%	–	85.8%	93.1%	91.1%	82.1%	–	92%	–
O=C(CCl)c1ccc2c(c1)CCCC2	80.3%	96.5%	–	98.4%	74.9%	101%	–	68.6%	86.7%
